Reference: the supplement of paper PMC11732987, “Enantioselective OTUD7B fragment discovery through chemoproteomics screening and high-throughput optimisation” (Communications Chemistry, 2025)
Values without a mark were called inactive.

Assays:
Assay in all cases: log2 ratio of Biotin-Ahx-Ub-VS probe labelling (fragment/DMSO); higher = less target engagement (more negative = stronger competition), active = hit call of the paper (q ≤ 0.05, log2 ratio ≤ -1)
Details in all cases: compound concentration: 200 uM; treatment time: 3 h
[1] = target: T1, ALG13 (UniProt Q9NP73)
T1 sequence (whole entry): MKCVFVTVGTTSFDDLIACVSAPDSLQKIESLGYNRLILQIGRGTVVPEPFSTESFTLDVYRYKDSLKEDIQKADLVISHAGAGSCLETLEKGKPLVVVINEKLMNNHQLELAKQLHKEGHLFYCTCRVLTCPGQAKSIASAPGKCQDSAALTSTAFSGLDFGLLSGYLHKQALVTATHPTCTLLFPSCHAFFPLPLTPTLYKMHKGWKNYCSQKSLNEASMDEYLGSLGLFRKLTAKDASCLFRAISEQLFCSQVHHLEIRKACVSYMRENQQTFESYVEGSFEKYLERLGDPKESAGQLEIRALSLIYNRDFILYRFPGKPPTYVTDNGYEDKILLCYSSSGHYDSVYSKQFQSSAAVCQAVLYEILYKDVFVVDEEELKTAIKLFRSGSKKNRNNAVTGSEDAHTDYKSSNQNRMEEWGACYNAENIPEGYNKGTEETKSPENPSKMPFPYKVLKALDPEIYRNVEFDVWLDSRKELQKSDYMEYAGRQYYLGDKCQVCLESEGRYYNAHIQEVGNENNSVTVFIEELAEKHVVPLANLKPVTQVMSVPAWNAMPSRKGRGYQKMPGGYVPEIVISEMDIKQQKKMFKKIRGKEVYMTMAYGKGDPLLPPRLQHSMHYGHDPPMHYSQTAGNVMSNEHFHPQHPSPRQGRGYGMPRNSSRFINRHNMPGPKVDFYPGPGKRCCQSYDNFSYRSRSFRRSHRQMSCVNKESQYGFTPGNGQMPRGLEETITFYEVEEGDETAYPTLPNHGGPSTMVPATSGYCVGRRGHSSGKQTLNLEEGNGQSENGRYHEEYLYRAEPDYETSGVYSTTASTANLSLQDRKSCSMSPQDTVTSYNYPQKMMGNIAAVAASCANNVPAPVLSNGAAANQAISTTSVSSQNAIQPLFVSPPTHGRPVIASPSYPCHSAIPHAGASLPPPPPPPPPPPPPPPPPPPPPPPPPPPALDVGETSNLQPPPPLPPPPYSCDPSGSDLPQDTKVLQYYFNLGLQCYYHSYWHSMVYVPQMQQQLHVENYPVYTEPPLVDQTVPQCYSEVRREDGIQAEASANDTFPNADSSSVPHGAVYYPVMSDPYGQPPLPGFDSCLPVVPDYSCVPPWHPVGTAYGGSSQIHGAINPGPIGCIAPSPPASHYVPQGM
Outline: (§1)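 Labelled DUBs were enriched with NeutrAvidin, digested with LysC and trypsin, and run by diaPASEF LC-MS/MS. The labelling used Biotin-Ahx-Ub-VS at 0.5 µM final for 1 h on HEK293T lysate (495 µg per sample) previously treated in triplicate with fragment at 200 µM or vehicle for 3 h. Values are average log2 fragment/vehicle ratios by unpaired t-test on global-median-normalised Spectronaut quantities of proteins with ≥2 unique peptides.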

[2] = target: ATXN3 (UniProt P54252)
Outline: as §1

[3] = target: T2, BAP1 (UniProt Q92560)
T2 sequence (whole entry): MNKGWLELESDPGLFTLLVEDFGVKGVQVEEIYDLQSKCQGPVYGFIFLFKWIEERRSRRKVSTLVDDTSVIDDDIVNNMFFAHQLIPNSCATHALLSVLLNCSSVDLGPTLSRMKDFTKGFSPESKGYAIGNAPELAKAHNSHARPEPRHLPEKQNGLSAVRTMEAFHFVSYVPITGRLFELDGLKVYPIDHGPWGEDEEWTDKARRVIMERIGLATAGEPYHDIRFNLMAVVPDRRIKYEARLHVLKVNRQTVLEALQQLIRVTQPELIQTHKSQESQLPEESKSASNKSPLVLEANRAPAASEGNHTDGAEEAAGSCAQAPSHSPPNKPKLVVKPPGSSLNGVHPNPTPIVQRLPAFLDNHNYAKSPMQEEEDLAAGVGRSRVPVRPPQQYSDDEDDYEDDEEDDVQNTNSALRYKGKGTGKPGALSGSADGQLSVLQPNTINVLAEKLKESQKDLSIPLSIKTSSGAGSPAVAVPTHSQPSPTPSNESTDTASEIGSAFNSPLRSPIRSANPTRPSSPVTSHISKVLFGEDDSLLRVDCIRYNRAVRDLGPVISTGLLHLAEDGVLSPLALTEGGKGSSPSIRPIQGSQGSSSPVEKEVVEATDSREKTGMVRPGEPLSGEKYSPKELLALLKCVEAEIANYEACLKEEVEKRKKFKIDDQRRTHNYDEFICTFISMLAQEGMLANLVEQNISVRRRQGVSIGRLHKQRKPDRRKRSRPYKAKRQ
Outline: as §1

[4] = target: EIF3F (UniProt O00303)
Outline: as §1

[5] = target: EIF3H (UniProt O15372)
Outline: as §1

[6] = target: T3, FAM105A (UniProt Q9NUU6)
T3 sequence (whole entry): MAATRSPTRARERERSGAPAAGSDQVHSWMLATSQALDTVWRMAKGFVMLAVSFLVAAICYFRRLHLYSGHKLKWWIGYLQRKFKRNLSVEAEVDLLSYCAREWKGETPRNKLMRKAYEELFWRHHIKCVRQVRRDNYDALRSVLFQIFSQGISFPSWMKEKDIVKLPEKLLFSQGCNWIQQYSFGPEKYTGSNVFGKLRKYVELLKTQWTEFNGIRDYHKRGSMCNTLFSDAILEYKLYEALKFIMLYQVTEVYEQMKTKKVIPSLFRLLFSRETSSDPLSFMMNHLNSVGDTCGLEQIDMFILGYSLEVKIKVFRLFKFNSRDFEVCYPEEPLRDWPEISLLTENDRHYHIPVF
Outline: as §1

[7] = target: OTUB1 (UniProt Q96FW1)
Outline: as §1

[8] = target: T4, OTUD4 (UniProt Q01804)
T4 sequence (whole entry): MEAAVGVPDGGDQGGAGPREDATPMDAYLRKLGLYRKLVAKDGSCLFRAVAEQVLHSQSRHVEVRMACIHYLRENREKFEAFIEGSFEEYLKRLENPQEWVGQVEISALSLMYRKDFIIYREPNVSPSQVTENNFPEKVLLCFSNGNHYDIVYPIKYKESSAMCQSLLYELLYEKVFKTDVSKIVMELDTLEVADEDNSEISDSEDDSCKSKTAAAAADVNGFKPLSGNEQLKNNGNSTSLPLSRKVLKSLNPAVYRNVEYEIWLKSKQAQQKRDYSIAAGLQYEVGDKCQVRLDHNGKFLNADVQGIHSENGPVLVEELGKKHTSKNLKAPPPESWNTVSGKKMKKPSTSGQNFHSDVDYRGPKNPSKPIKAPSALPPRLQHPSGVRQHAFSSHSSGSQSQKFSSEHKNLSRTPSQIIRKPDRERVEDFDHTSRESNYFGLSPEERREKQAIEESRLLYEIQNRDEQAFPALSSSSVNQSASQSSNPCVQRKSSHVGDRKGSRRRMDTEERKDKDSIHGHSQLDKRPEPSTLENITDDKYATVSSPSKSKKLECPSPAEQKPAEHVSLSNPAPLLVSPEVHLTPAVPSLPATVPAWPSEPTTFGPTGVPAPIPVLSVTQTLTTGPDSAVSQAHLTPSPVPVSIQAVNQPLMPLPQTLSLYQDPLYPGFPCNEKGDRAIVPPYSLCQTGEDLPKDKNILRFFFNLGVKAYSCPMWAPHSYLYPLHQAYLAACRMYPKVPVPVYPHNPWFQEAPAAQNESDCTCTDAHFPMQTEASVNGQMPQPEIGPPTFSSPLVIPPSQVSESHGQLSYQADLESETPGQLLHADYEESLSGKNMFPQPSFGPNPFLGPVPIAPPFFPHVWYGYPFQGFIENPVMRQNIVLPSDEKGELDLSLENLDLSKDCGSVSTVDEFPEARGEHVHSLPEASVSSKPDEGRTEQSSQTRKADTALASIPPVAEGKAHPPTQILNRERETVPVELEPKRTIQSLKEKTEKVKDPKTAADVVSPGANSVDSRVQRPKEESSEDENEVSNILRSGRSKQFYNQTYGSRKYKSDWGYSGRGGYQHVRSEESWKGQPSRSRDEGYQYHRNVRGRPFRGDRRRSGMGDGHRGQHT
Outline: as §1

[9] = target: T5, OTUD5 (UniProt Q96G74)
T5 sequence (whole entry): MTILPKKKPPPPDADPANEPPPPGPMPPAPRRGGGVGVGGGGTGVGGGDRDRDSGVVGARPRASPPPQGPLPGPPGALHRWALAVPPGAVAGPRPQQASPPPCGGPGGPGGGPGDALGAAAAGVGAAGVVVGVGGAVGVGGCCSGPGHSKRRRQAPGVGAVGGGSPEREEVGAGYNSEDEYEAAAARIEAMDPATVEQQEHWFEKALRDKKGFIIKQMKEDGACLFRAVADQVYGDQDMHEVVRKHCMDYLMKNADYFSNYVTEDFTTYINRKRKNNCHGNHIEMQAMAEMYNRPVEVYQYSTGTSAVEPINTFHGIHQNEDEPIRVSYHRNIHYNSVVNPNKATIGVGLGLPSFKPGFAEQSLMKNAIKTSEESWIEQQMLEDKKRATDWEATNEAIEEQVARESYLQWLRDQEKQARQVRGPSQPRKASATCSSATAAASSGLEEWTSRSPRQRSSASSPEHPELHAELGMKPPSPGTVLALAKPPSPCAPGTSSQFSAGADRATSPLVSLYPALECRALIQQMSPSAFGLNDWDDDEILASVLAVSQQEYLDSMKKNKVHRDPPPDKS
Outline: as §1

ATXN3, sequence (P54252 whole entry): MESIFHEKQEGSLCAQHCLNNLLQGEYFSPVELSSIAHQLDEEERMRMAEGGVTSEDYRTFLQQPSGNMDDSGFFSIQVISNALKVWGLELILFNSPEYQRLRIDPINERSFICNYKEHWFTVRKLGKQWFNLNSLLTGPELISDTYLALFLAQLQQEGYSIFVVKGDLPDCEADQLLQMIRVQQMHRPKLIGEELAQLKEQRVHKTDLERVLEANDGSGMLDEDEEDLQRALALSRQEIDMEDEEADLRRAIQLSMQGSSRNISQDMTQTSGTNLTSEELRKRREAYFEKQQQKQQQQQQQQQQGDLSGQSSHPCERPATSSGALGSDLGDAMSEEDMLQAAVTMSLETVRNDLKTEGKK
EIF3H, sequence (O15372 whole entry): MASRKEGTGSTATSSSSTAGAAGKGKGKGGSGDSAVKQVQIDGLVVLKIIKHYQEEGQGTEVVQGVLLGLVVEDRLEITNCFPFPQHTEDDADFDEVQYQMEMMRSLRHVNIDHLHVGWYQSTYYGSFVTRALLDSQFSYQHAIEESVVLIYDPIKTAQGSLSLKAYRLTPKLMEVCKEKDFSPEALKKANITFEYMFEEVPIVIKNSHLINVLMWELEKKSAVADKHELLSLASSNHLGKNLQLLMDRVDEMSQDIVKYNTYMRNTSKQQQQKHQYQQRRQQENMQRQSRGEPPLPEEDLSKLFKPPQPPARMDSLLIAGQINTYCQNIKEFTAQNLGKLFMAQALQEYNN
OTUB1, sequence (Q96FW1 whole entry): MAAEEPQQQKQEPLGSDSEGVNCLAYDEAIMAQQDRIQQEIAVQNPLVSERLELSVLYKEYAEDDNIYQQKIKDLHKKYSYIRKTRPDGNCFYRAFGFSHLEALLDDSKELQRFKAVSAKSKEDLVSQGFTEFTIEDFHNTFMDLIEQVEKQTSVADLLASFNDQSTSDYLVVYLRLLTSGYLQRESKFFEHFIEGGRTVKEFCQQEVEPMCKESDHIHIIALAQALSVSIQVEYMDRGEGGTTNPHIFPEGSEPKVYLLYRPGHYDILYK
EIF3F, sequence (O00303 whole entry): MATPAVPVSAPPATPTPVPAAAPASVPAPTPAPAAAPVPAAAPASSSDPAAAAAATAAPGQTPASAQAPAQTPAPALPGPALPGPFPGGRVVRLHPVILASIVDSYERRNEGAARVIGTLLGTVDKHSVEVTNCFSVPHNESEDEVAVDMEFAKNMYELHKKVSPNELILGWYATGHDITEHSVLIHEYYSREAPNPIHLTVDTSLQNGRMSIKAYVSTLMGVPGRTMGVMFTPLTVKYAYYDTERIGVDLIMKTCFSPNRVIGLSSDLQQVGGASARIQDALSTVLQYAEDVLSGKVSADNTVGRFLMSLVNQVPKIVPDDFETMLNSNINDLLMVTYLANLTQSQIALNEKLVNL

Row | SMILES | log2 ratio of Biotin-Ahx-Ub-VS probe labelling [1] | log2 ratio of Biotin-Ahx-Ub-VS probe labelling [2] | log2 ratio of Biotin-Ahx-Ub-VS probe labelling [3] | log2 ratio of Biotin-Ahx-Ub-VS probe labelling [4] | log2 ratio of Biotin-Ahx-Ub-VS probe labelling [5] | log2 ratio of Biotin-Ahx-Ub-VS probe labelling [6] | log2 ratio of Biotin-Ahx-Ub-VS probe labelling [7] | log2 ratio of Biotin-Ahx-Ub-VS probe labelling [8] | log2 ratio of Biotin-Ahx-Ub-VS probe labelling [9]
1 | Cc1cc(Cl)ccc1NC(=O)CCl | -0.00605 | -0.0857 | -3.02 (active) | 0.0767 | 0.0385 | 0.174 | -0.116 | -0.0791 | -0.0787
2 | O=C(CCl)Nc1cc2c(cc1Cl)OCCCO2 | 0.0687 | -0.0939 | -3.43 (active) | -0.197 | -0.577 | 0.278 | -0.0827 | 0.136 | -0.0905
3 | Cc1c(C#N)c(NC(=O)CCl)n(Cc2ccco2)c1C | 0.126 | -0.609 | -3.61 (active) | -0.174 | -0.447 | -0.107 | 0.0458 | -0.292 | -0.61
4 | CC(NC(=O)CCl)c1cccc(Cl)c1 (stereo not drawn) | 0.0326 | -0.401 | -3.17 (active) | 0.0315 | 0.0634 | -0.0535 | 0.0729 | -0.705 | -0.433
5 | O=C(CCl)N1CCC(c2ccn[nH]2)C1 (stereo not drawn) | -0.443 | -0.622 | -0.721 | -0.232 | 0.0161 | -0.198 | -0.156 | -0.303 | -0.376
6 | Cl.O=C(CCl)N1CCn2cncc2C1 | 0.285 | -0.224 | -0.163 | -0.0339 | 0.0971 | -0.433 | -0.000993 | 0.0549 | -0.214
7 | O=C(CCl)N1CCc2sccc2C1 | -0.104 | -0.969 | -0.988 | -0.211 | -0.00567 | -0.348 | -0.126 | -0.819 | -0.923
